Shown are actives, neighbours in structure and some others; about 3.1% of the full set was active somewhere.
EWS-Fli inh: EWS/Fli transcriptional activity inhibition. A673 NR0B1-luciferase reporter, viability-normalised. inhibition, % at 12.6 µM. hit rate 0.67% among 350,000. AID 651661;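 active = mean inhibition of at least 50% after viability correction, with every replicate also passing that limit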;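 also: firefly luciferase signal divided by Alamar Blue viability fluorescence both relative to DMSO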
EBV LMP1 NFkB: inhibitors of Epstein-Barr LMP1-induced NF-kappaB reporter. LMP1-induced NF-kappaB luciferase reporter cells, luminescence. inhibition, % at 12.5 µM. hit rate 0.69% among 350,000; in the data active = inhibition above about 41%;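 also: 0% = neutral control wells and 100% = reference inhibitor control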
LGR2 inh: inhibitors of bursicon-induced Drosophila LGR2 receptor cAMP signaling; inhibition, % at 9.99 µM; AID 720647; hit rate 0.35% among 380,000; HEK293 LGR2, CRE-luciferase, bursicon-stimulated, 4 h;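 active = drop in luminescence signal, shown as inhibition above about 50% in the replicate tests, limit read from the data, passing the limit was not always enough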;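 also: agonist challenge used bursicon conditioned medium at about half maximal strength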
TROY NFkB inh: inhibitors of TROY-dependent NF-kB signaling. Q293 LMP1-TROYcd NF-kB luciferase reporter, 4 h. inhibition, % at 10 µM. hit rate 0.98% among 360,000;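 active = compounds whose plate-normalised and pattern-corrected inhibition of the luciferase reporter signal at the single screening dose is 50% or more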
PAX8 inh HTS: inhibitors of PAX8 transcriptional activity in RMG-I cells; RMG-I TPO-luciferase reporter, SteadyGlo, 24 h; inhibition, % at 12.6 µM; hit rate 1.2% among 360,000;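 active = mean replicate inhibition at least 60% with every replicate also reaching 60%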;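 also: luciferase light reporting Pax8 driven TPO promoter activity; plate controls were median of neutral control wells for no effect and mitoxantrone controls for full effect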
TWEAK-Fn14 inh: blocks TWEAK-Fn14 interaction in a reporter cell assay; hit rate 2% among 360,000; inhibition, % at 10 µM; TWEAK-stimulated Fn14 reporter cells, luciferase luminescence, 8 h; in the data active = inhibition above about 50%
* hit, by the source's call; / = not tested or not shown.

SMILES	EWS-Fli inh	EBV LMP1 NFkB	LGR2 inh	TROY NFkB inh	PAX8 inh HTS	TWEAK-Fn14 inh
CCOC(=O)/C(C#N)=N/Nc1ccc(S(=O)(=O)N2CCc3ccccc32)cc1	/	-5	19	52*	15	36
COc1ccccc1S(=O)(=O)N[C@H]1C=C[C@H](CC(=O)NCc2cc(F)cc(F)c2)O[C@H]1CO	6	/	-2	/	-11	/
O=S(=O)(NN=Cc1ccc(O)cc1O)c1cc(Cl)c(Cl)cc1Cl	2	-6	-72	-50	-18	-17
CCC(=O)C1CCCN(C(=O)c2ccc(OC3CCN(C(=O)CCOC)CC3)cc2)C1 (stereo not drawn)	/	-1	2	10	16	88*
C[C@H]1CN([C@@H](C)CO)C(=O)Cc2cc(N(C)C)ccc2O[C@@H]1CN(C)Cc1ccc(C(=O)Nc2ccccc2N)cc1	47	/	16	/	65*	/
Nc1ncnc(Sc2ccc(Cl)cc2)c1[N+](=O)[O-]	28	1	/	-7	10	69*
COc1ccc(/C=C2\SC(=S)NC2=O)cc1OS(=O)(=O)c1ccc(NC(C)=O)cc1	11	3	-4	40	-3	-5
CC1CC(CN)CC(CO)C1 (stereo not drawn)	1	2	8	23	3	53*
COc1cccc(/C=C2\SC(=S)N(CCC(=O)N3CCCCC3CCO)C2=O)c1 (stereo not drawn)	4	3	8	-10	70*	5
N/C(=N\OC(=O)c1ccc([N+](=O)[O-])cc1Cl)c1ccccn1	72*	56*	95*	67*	68*	94*
C[C@@H]1CN([C@H](C)CO)S(=O)(=O)c2ccc(C#CC3CCCC3)cc2O[C@@H]1CN(C)C(=O)c1cccc(F)c1	14	/	4	/	/	/
Cc1cc(N=Cc2c(O)ccc3cc(Br)ccc23)no1	1	56*	17	49	-1	41
CSc1nc(C)cc(C)c1C#N	/	94*	-31	16	/	3
CC1CCN(CCc2nc3cc(NS(=O)(=O)c4ccc(F)cc4)ccc3n2C)CC1	/	3	/	-7	56	23
CCCC(=O)Nc1ccc2c(c1)OC[C@@H](C)N(Cc1ccncc1)C[C@H](C)[C@@H](OC)CN(C)C2=O	-9	/	1	/	/	/
COc1ccc2c3c(n(C)c2c1)[C@@H](CO)N(C(=O)C1CCC1)CC31CN(C(=O)Nc2cccc(F)c2)C1	5	/	6	/	/	/
CCCc1nnc(NC(=O)CCS(=O)(=O)c2ccccc2)s1	-25	4	10	-11	78*	14
CCCNC(=O)C[C@H]1CC[C@H]2[C@@H](COc3ccc(NC(=O)NCCC)cc3C(=O)N2C)O1	/	/	-15	/	-28	/
Brc1ccc(-c2csc(N3CCCCCC3)n2)cc1	-27	46*	-39	-15	-41	-8
CNC[C@@H]1Oc2ncc(C#CC3CCCCC3)cc2C(=O)N([C@H](C)CO)C[C@@H]1C	5	/	17	/	-21	/
Cc1cc(C)c(C)c(S(=O)(=O)ON2C(=O)c3ccccc3C2=O)c1C	56*	0	5	6	/	3
Cc1ccc(CC(=O)O/N=C(\N)c2ccccn2)cc1	-46	-17	-47	-16	-186	-2
CC(C)c1ccc(/C=N/NC(=O)c2cccc(S(=O)(=O)N3CCOCC3)c2)cc1	11	-8	/	-10	1	10
O=S(=O)(c1ccccc1)N1CCCCN2[C@H](CO)[C@H](c3ccc(-c4ccccc4F)cc3)[C@H]2C1	14	/	-11	/	114*	/
COc1cc(C(=O)NCC(=O)N2CCN(S(=O)(=O)c3cc(C)ccc3C)CC2)cc(OC)c1OC	54*	0	16	-16	3	3
SMILES	EWS-Fli inh	EBV LMP1 NFkB	LGR2 inh	TROY NFkB inh	PAX8 inh HTS	TWEAK-Fn14 inh
COc1ccccc1NC(=O)N[C@@H]1CC[C@H](CC(=O)N[C@H](C)c2ccccc2)O[C@@H]1CO	-5	/	-21	/	3	/
O=c1c(Cc2ccc(Cl)cc2Cl)c(O)ccn1Cc1ccc(Cl)cc1	/	-3	-16	51*	/	-3
CO[C@@H]1CN(C)C(=O)c2ccc(NC(=O)C3CC3)cc2OC[C@H](C)N(Cc2cncnc2)C[C@@H]1C	2	/	-23	/	/	/
COc1ccc(C2CC(=O)N(CC(=O)NCC3CCCO3)c3ccccc3S2)cc1 (stereo not drawn)	-7	12	2	52*	-8	47
C[C@@H]1CN([C@H](C)CO)C(=O)c2cccc(NS(=O)(=O)c3cccs3)c2O[C@@H]1CN(C)Cc1ccc(C(=O)O)cc1	8	/	-5	/	/	/
O=C(/C=C/Nc1ccc(Br)cc1F)c1ccccc1	74*	65*	/	76*	-26	86*
O=C(C[C@H]1C[C@@H]2c3cc(NC(=O)C4CCC4)ccc3O[C@@H]2[C@H](CO)O1)NCC(F)(F)F	-4	/	15	/	-9	/
CC1(C)CC(=O)C2=C(C1)N1C(=C(C#N)C2c2ccccc2Cl)N=C(N)c2ccccc21 (stereo not drawn)	9	11	-14	22	2	34
COCCOC(=O)N1C(=O)[C@@]2(c3cc(C#CC4=CCCCC4)ccc31)[C@H](c1ccc(O)cc1)N1[C@H](c3ccccc3)[C@H](c3ccccc3)OC(=O)[C@H]1[C@@H]2C(N)=O	-13	/	/	/	-2	/
COc1ccccc1-c1cn(CC[C@H]2CC[C@@H](NC(=O)c3cnccn3)[C@H](CO)O2)nn1	/	/	6	/	/	/
CC(C)NC(=O)Nc1ccc2c(c1)C(=O)N([C@H](C)CO)C[C@@H](C)[C@H](CN(C)S(=O)(=O)c1ccc(Cl)cc1)OCCCC[C@H](C)O2	3	/	5	/	50	/
O=C(O)CN1C(=O)C=CC1=O	-5	-3	3	-10	-6	1
COCC(=O)N1[C@H](C#N)[C@H](c2ccccc2C2=CCCC2)[C@@H]1CO	1	/	9	/	-8	/
O=C(C1CCCC1)N1CC(=O)N2[C@H](C1)[C@@H](c1ccc(C#CCc3ccccc3)cc1)[C@@H]2CO	-2	/	19	/	/	/
COc1ccc(NC(=O)N(C)C[C@H]2Oc3c(cccc3N(C)C)C(=O)N([C@H](C)CO)C[C@@H]2C)cc1	-2	/	-1	/	10	/
O=C(Cc1ccccc1)Nc1nc(-c2ccc(F)c(F)c2)cs1	-39	-2	10	16	-26	40
CC[N+](CC)(CC)CCOc1ccc(/C=C/c2ccccc2)cc1	7	4	16	10	96*	4
COc1ccc(S(=O)(=O)Nc2ccc3c(c2)C(=O)N([C@H](C)CO)C[C@@H](C)[C@@H](CN(C)S(=O)(=O)c2ccc(Cl)cc2)OCCCC[C@H](C)O3)cc1	-2	/	17	/	30	/
COC(=O)[C@]12CCCCC=C1N(Cc1ccccc1)C(=O)[C@H](CC(=O)N1CCN(C(=O)c3ccco3)CC1)C2	0	/	-5	-8	81*	6

Assay outcomes as filed in PubChem BioAssay.
